{"source": "paper PMC4552634", "about": "“A New Set of Chemical Starting Points with Plasmodium falciparum Transmission-Blocking Potential for Antimalarial Drug Discovery” (PLoS ONE, 2015)", "note": "The campaign covered roughly 13,000 compounds. About 3,200 (25%) showed an effect of 50% or more. The list shows a part of the results.", "data": [{"system": "P. falciparum stage V gametocytes", "parameters": "BacTiter-Glo ATP luminescence viability of purified stage V gametocytes in 384-well plates, per cent inhibition versus DMSO", "settings": "48 h, 5 µM; inhibitor", "units": {"% Inhibition": "%"}, "values": [{"smiles": "Cc1cccc2[nH]c(-c3cccc(-c4ccc(NC(=O)CN5CCOCC5)cc4)c3)nc12", "note": "[TCMDC-136970]", "% Inhibition": -20.19}, {"smiles": "O=C(Nc1cccc(-c2ccc(-c3nc4ccccc4[nH]3)cc2)c1)c1csnn1", "note": "[TCMDC-136901]", "% Inhibition": -10.17}, {"smiles": "O=C(Nc1ccc(OC2CCN(Cc3ccccc3)C2)c(Cl)c1)c1ccsc1", "note": "(stereo not shown) [TCMDC-133969]", "% Inhibition": -1.877}, {"smiles": "Cc1ccc(Nc2nccc(NCC(O)c3ccc(C(F)(F)F)cc3)n2)cc1", "note": "(stereo not drawn) [TCMDC-136593]", "% Inhibition": 10.35}, {"smiles": "O=C(NCc1ccccc1)OC1CNCCC1c1ccc(C(O)Cc2ccccc2)cc1", "note": "(stereo not shown) [TCMDC-141020]", "% Inhibition": 26.78}, {"smiles": "CC(C)(Cc1ccc(Cl)cc1)NCCCCCCNCCc1ccc(O)c(O)c1", "note": "[TCMDC-131277]", "% Inhibition": 114.6}, {"smiles": "COc1ccc(NC(=O)/C=C/c2ccccc2Cl)cc1OCCN1CCN(c2ccncc2)CC1", "note": "[TCMDC-140732]", "% Inhibition": 4.813}, {"smiles": "COc1c(C2CCN(CCCCNC(=O)C=Cc3cc4cc(Cl)ccc4o3)CC2)ccc2c1CCCC2", "note": "[TCMDC-135062]", "% Inhibition": -50.69}, {"smiles": "COc1cccc(C(=O)N2CCN(Cc3cccc(NC(=O)c4cccs4)c3)CC2)c1", "note": "[TCMDC-136327]", "% Inhibition": -13.29}, {"smiles": "CC(=O)Nc1ccc(OCCCN(Cc2ccccc2C(F)(F)F)c2ccc(C(F)(F)F)c(C#N)c2)c(Cl)c1", "note": "[TCMDC-132785]", "% Inhibition": 61.05}, {"smiles": "CC(C)C[C@H](NC(=O)c1cc2cc(OCCN3CCNCC3)ccc2o1)C(=O)NC1CC[C@@H](C)N(C(=O)Nc2ccc(Cl)cc2)CC1=O", "note": "(stereo partly drawn) [TCMDC-133539]", "% Inhibition": 8.489}, {"smiles": "C#CCOc1ccc(N2C(N)=NC(N)=NC2(C)C)cc1", "note": "[TCMDC-137471]", "% Inhibition": 11.38}, {"smiles": "Clc1ccc(OC2CCC(Cn3ccnc3)(c3ccc(Cl)cc3Cl)CC2)c(Cl)c1", "note": "(stereo not drawn) [TCMDC-132089]", "% Inhibition": 67.21}, {"smiles": "O=C(Nc1ccc(CN2CCN(S(=O)(=O)c3cccc(Cl)c3)CC2)cc1)c1cccs1", "note": "[TCMDC-136319]", "% Inhibition": 27.89}, {"smiles": "COc1ccc(Cl)cc1N1CCN(CCCNC(=O)c2ccc(-c3nc4cc(Cl)c(Cl)cc4[nH]3)c(C)c2)CC1", "note": "[TCMDC-140082]", "% Inhibition": -14.21}, {"smiles": "CCc1cc(Br)c(CNCCCNc2cc(=O)c3ccccc3[nH]2)s1", "note": "[TCMDC-140745]", "% Inhibition": -24.29}, {"smiles": "COc1ccc(-c2ccc(S(=O)(=O)Nc3cc4c(cc3OC(C)C)CCN(C)CC4)cc2)cc1", "note": "[TCMDC-141487]", "% Inhibition": 10.97}, {"smiles": "COc1ccc2c(c1)CC(CNC[C@H](O)c1cccc(Cl)c1)CC2", "note": "(stereo partly drawn) [TCMDC-131994]", "% Inhibition": -12.5}, {"smiles": "CN(CCN(C)C(=O)NCc1ccccc1)C(=O)NCc1ccccc1", "note": "[TCMDC-138997]", "% Inhibition": -5.894}, {"smiles": "CC(C)(C)c1ccc(CNCC(C)(C)c2nc(-c3ccc(Cl)c(O)c3)c(-c3ccnc(N)n3)[nH]2)cc1", "note": "[TCMDC-141165]", "% Inhibition": 3.988}, {"smiles": "Cc1cc(N(CCN2CCCCC2)CCN2CCCCC2)nc(Nc2ccc(Cl)cc2)n1", "note": "[TCMDC-138002]", "% Inhibition": 37.36}, {"smiles": "O=C(Nc1ccccc1Cl)N(Cc1cc(Cl)cc(Cl)c1)CC(O)COc1ccc(Cl)c(F)c1", "note": "(stereo not drawn) [TCMDC-141477]", "% Inhibition": 10.95}, {"smiles": "Cc1ccc(NS(=O)(=O)c2ccc(C(C)N3CCC(N4CCCCC4)CC3)cc2)cc1C", "note": "(stereo not shown) [TCMDC-133540]", "% Inhibition": 11.79}, {"smiles": "NCCNc1ccc([N+](=O)[O-])cc1C(=O)Nc1cccc(C(F)(F)F)c1", "note": "[TCMDC-123677]", "% Inhibition": 3.903}, {"smiles": "O=C(Nc1cccc(-c2nn3ccccc3c2-c2ccnc(Nc3cccc(F)c3)n2)c1)C1CCCCC1", "note": "[TCMDC-135770]", "% Inhibition": -93.68}, {"smiles": "CC1(C)N=C(N)N=C(N)N1OCCc1ccccc1", "note": "[TCMDC-131597]", "% Inhibition": -4.135}, {"smiles": "N#CCCN1CCN(Cc2ccc(-c3ccc(-c4nc5ccc(F)cc5[nH]4)s3)cc2)CC1", "note": "[TCMDC-133861]", "% Inhibition": -54.51}, {"smiles": "COc1cc(NC(=O)N2CCc3cc(OC)c(OCCN4CCCCC4)cc32)cc(C(F)(F)F)c1", "note": "[TCMDC-140782]", "% Inhibition": 9.489}, {"smiles": "COc1cc2c(=O)c(Cc3ccc(Cl)cc3)c(C)[nH]c2cc1F", "note": "[TCMDC-137280]", "% Inhibition": 22.18}, {"smiles": "O=C1Nc2cccc3c2C1(CCCN1CCC(c2c[nH]c4cc(C(F)(F)F)ccc24)CC1)CCC3", "note": "(stereo not shown) [TCMDC-140464]", "% Inhibition": 106.4}, {"smiles": "COc1ccc(C2CC(=O)C3=C(C2)NC(C)=C(C(=O)OC2CCCC2)C3c2ccc(O)cc2)cc1OC", "note": "(stereo not shown) [TCMDC-125626]", "% Inhibition": 11.61}, {"smiles": "Cc1cc(C(F)(F)F)nn1-c1ccc(NC(=O)c2ccco2)cc1", "note": "[TCMDC-124896]", "% Inhibition": 9.865}, {"smiles": "Cc1[nH]c(C)c(-c2ccc(C(=O)c3ccc(Cl)cc3)cc2)c(=O)c1Br", "note": "[TCMDC-137407]", "% Inhibition": 68.89}, {"smiles": "Cc1cc(N[C@@H](Cc2ccccc2)C(=O)NCc2cccc(F)c2)nc(NCC2CCCCC2)n1", "note": "[TCMDC-134928]", "% Inhibition": 5.769}, {"smiles": "N#Cc1cccc(-c2cccc(C(=O)NC3CCC(CCN4CCc5ccc(C#N)cc5CC4)CC3)c2)c1", "note": "(stereo not shown) [TCMDC-139681]", "% Inhibition": -20.07}, {"smiles": "CN1CCN(Cc2ccc(-c3cccc(-c4nc5ccccc5[nH]4)c3)cc2)CC1", "note": "[TCMDC-132542]", "% Inhibition": 58.54}, {"smiles": "CC[C@H]1CN2CC[C@H]1C[C@H]2[C@H](O)c1cc(-c2cccc(Cl)c2)nc2ccc(OC)cc12", "note": "[TCMDC-141215]", "% Inhibition": 86}, {"smiles": "Cc1ccc(F)cc1S(=O)(=O)Nc1cccc(CCN2CCC(N3CCCCC3)CC2)c1", "note": "[TCMDC-134068]", "% Inhibition": 67.59}, {"smiles": "CCOc1c(CNCCCNc2cc(=O)c3ccccc3[nH]2)cc(I)cc1OC", "note": "[TCMDC-139847]", "% Inhibition": -35.79}, {"smiles": "CN(CC(=O)N1CCN(S(=O)(=O)c2cccc(Cl)c2)CC1CN1CCCC1)c1ccc(Cl)c(Cl)c1", "note": "(stereo not drawn) [TCMDC-136893]", "% Inhibition": 71.55}, {"smiles": "CCOc1c(Br)cc(C)cc1CNCCCNc1nc2ccccc2[nH]1", "note": "[TCMDC-140090]", "% Inhibition": 7.25}, {"smiles": "CN1CCC(COc2ccc(CN3CCC(NC(=O)c4cccc(Cl)c4)CC3)cc2)CC1", "note": "[TCMDC-132796]", "% Inhibition": 95.19}, {"smiles": "Nc1nc(N)c2c(ccc3c2cnn3S(=O)(=O)N2CCCC2)n1", "note": "[TCMDC-137852]", "% Inhibition": -71.91}, {"smiles": "CC(Cc1ccc(C(=O)N2CCN(C(=O)c3ccc(CC(C)NCCc4cccc(Cl)c4)cc3)CC2)cc1)NCCc1cccc(Cl)c1", "note": "(stereo not shown) [TCMDC-139613]", "% Inhibition": 105.5}, {"smiles": "Nc1nc(N)c2c(Cc3ccc(Br)cc3)cccc2n1", "note": "[TCMDC-137800]", "% Inhibition": 14.7}, {"smiles": "CCOC(=O)N1CCN(CCCNc2c3ccccc3nc3ccccc23)CC1.Cl", "note": "[TCMDC-137544]", "% Inhibition": 15.5}, {"smiles": "CC(=O)c1c(Cc2ccccc2Cl)c[nH]c1C", "note": "[TCMDC-125433]", "% Inhibition": -14.2}, {"smiles": "Cc1sc2nc(CN3CCCC3)nc(-n3c(NCCO)nc4ccccc43)c2c1C", "note": "[TCMDC-124811]", "% Inhibition": 45.04}, {"smiles": "O=C(NCCCCN1CCC(c2cccc3ccccc23)CC1)c1ccc(-c2ccc(C(F)(F)F)cn2)cc1", "note": "[TCMDC-138570]", "% Inhibition": -25.01}, {"smiles": "C=CCc1cccc(C)c1OCCCON1C(N)=NC(N)=NC1(C)C", "note": "[TCMDC-131307]", "% Inhibition": 8.677}, {"smiles": "N[C@@H](Cc1ccc(O)cc1)C(=O)NC(c1ccccc1)c1c(O)ccc2ccccc12", "note": "(stereo partly shown) [TCMDC-141232]", "% Inhibition": 9.479}, {"smiles": "O=C(Nc1cccc([N+](=O)[O-])c1)N(Cc1ccc(Cl)c(Cl)c1)C1CCNCC1", "note": "[TCMDC-141400]", "% Inhibition": 39.3}, {"smiles": "COc1ccc2ncc(Cl)c(N3CCC(CCNCc4ccc5c(n4)NC(=O)CS5)CC3)c2c1.Cl", "note": "[TCMDC-141958]", "% Inhibition": 0.05948}, {"smiles": "CC1(C)N=C(N)N=C(N)N1OCc1cccc(Cl)c1Cl", "note": "[TCMDC-131612]", "% Inhibition": 37.87}, {"smiles": "COc1cccc(C(=O)Nc2nc3c(s2)CCN(Cc2ccccc2N2CCNCC2)CC3)c1.O=C(O)C(F)(F)F", "note": "[TCMDC-134190]", "% Inhibition": 63.98}, {"smiles": "N=C(N)c1ccc(NCc2cccc(C(=O)O)c2)cc1", "note": "[TCMDC-136136]", "% Inhibition": -78.43}, {"smiles": "O=C(NC1CCC(N2CCC(Cc3ccc(F)cc3)CC2)CC1)c1cc2ccccc2[nH]1", "note": "(stereo not drawn) [TCMDC-132894]", "% Inhibition": 45.26}, {"smiles": "CS(=O)(=O)c1ccc(CNCc2ccc(-c3cccc(-c4nc5cc(F)ccc5[nH]4)c3)cc2)cc1.O=C(O)C(F)(F)F", "note": "[TCMDC-132904]", "% Inhibition": 15.16}, {"smiles": "Cc1cc(NCc2ccccc2)nc2cc(O)ccc12", "note": "[TCMDC-125297]", "% Inhibition": 15.33}, {"smiles": "CCCCCCNC(=O)C1Cc2c([nH]c3ccc(Br)cc23)C2(CCN(CCc3ccccc3)CC2)N1", "note": "(stereo not drawn) [TCMDC-141182]", "% Inhibition": -10.63}, {"smiles": "CC(C)(C)OC(=O)C1CCCN(Cc2ccc(-c3cccc(-c4nc5ccccc5[nH]4)c3)cc2)C1.O=C(O)C(F)(F)F", "note": "(stereo not drawn) [TCMDC-132560]", "% Inhibition": 11.65}, {"smiles": "Nc1nc(N)c2c(CCc3ccc(Cl)c(Cl)c3)cccc2n1", "note": "[TCMDC-141976]", "% Inhibition": -2.303}, {"smiles": "O=C(NCC1CCC(C(=O)NCc2cccc3ccccc23)CC1)c1ccc(O)c(-c2ccc(Cl)c(Cl)c2)c1", "note": "(stereo not shown) [TCMDC-140895]", "% Inhibition": -0.9635}, {"smiles": "Cc1nc(C)c(CC(=O)Nc2ccc(-c3cccc(-c4nc5c(C)cccc5[nH]4)c3)cc2)s1", "note": "[TCMDC-136998]", "% Inhibition": 88.79}, {"smiles": "CCc1cc(-c2onc(C(F)(F)F)c2-c2ccccc2)c(O)cc1OC", "note": "[TCMDC-124464]", "% Inhibition": 25.65}, {"smiles": "CC1CC1C(=O)NC1CCN(CC2(c3ccccc3)CCCCC2)CC1", "note": "(stereo not shown) [TCMDC-124831]", "% Inhibition": 61.7}, {"smiles": "NCc1ccc(-c2ccccc2CNC2CCN(Cc3ccccc3)CC2)cc1", "note": "[TCMDC-140468]", "% Inhibition": 88.27}]}]}
